Source: PubChem BioAssay (NCI)
About 79,000 compounds went through this panel and 15% of them were active in at least one assay; those are over-represented in the sample as a whole. Unmarked numbers belong to inactive results. Activity calls are given as the source filed them. No stated cut-off is given here; in the data, active means growth inhibition above about 70%; inactive means the rest.

Tests used:
[1] = NCI Yeast Anticancer Drug Screen. Data for the rad50 strain (AID 155);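 further: 0% = growth of vehicle-only cultures of the same strain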; conditions: S. cerevisiae rad50 strain growth inhibition, active compounds read high
Outline: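 Compounds were tested on a yeast strain with an engineered DNA damage repair alteration; the reported value is growth inhibition normalised to vehicle treatment.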

[2] = NCI Yeast Anticancer Drug Screen. Data for the mec2-1 strain (AID 157); conditions: S. cerevisiae mec2-1 strain, active compounds read high
Outline: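 Test agents were screened against the mec2-1 yeast strain, with defined DNA repair or cell cycle alteration. Growth was scored as inhibition against vehicle-only controls.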

[3] = NCI Yeast Anticancer Drug Screen. Data for the sgs1 mgt1 strain (AID 161);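 further: 0% = growth of cultures given vehicle only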; conditions: S. cerevisiae sgs1 mgt1 strain, active compounds read high
Outline: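 Mutant yeast exposed to compound; growth scored against vehicle-only wells.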

[4] = NCI Yeast Anticancer Drug Screen. Data for the cln2 rad14 strain (AID 165);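 further: 0% = growth equal to vehicle treated cultures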; conditions: S. cerevisiae cln2 rad14 strain, active compounds read high
Outline: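 Growth of compound-exposed yeast (cln2 rad14 genotype) measured and expressed as inhibition relative to vehicle.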

[5] = NCI Yeast Anticancer Drug Screen. Data for the bub3 strain (AID 167); conditions: S. cerevisiae bub3 mutant strain, active compounds read high
Outline: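 Growth of a checkpoint-deficient yeast mutant is measured after compound exposure. Values represent inhibition relative to vehicle.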

[6] = NCI Yeast Anticancer Drug Screen. Data for the mlh1 rad18 strain (AID 175); conditions: S. cerevisiae mlh1 rad18 strain growth inhibition, active compounds read high
Outline: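 In this whole-cell yeast screen, a strain with altered DNA damage repair is challenged with compound, and its growth is measured against matched vehicle-treated controls.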

[7] = at 5.0 µM (retest, dose inferred, filed as 0.5)
[8] = at 50.0 µM (retest, dose inferred, filed as 5.0)

Structure (SMILES) | growth inhibition [1, 7] [%] | growth inhibition [1, 8] | growth inhibition ([1]; at 50.0 µM) | growth inhibition [2, 7] [%] | growth inhibition [2, 8] | growth inhibition ([2]; at 50.0 µM) | growth inhibition [3, 7] [%] | growth inhibition [3, 8] | growth inhibition ([3]; at 50.0 µM) | growth inhibition [4, 7] [%] | growth inhibition [4, 8] | growth inhibition ([4]; at 50.0 µM) | growth inhibition [5, 7] [%] | growth inhibition [5, 8] | growth inhibition ([5]; at 50.0 µM) | growth inhibition [6, 7] [%] | growth inhibition [6, 8] | growth inhibition ([6]; at 50.0 µM)
N#CC1CCC(c2ccccc2)(c2ccccc2)C1=O (stereo not given) | 5 | 99% (active) | 94.6% (active) | 5 | 99% (active) | 99.7% (active) | 4 | 100% (active) | 99.6% (active) | -2 | 99% (active) | 97.5% (active) | -4 | 98% (active) | 74.3% (active) | -5 | 98% (active) | 99.5% (active)
CC1C(CCC(=O)O)OC2CC3C4CCC5CC(O)CCC5(C)C4CCC3(C)C21 (stereo not given) | 4 | 56% | 82.3% (active) | 7 | 96% (active) | 90% (active) | 22 | 89% (active) | 95.5% (active) | 8 | 90% (active) | 93.7% (active) | 4 | 66% | 86.4% (active) | 16 | 91% (active) | 85.3% (active)
CCCCCCC1CCC(CCCCCCCC(=O)N2CCN(C)CC2)C(C/C=C/CCCCCCCC(=O)N2CCN(C)CC2)C1CCCCC (stereo not given) | 3 | 93% (active) | 98.8% (active) | -1 | 75% (active) | 99.3% (active) | 1 | 70% (active) | 99.3% (active) | -1 | 84% (active) | 92.6% (active) | 4 | 90% (active) | 98.7% (active) | 6 | 95% (active) | 98.9% (active)
Cc1c2c(c(C)c3c1sc1ccccc13)CCN=C2 | 9 | 98% (active) | 55.5% | -14 | 98% (active) | 49.9% | -1 | 98% (active) | 57.6% | -21 | 98% (active) | 94.9% (active) | -5 | 98% (active) | 92.8% (active) | -8 | 99% (active) | 57.2%
CCCCCCCCCCCCCCCCCC[n+]1ccc(C(C)CC)cc1 (stereo not given) | 1 | 96% (active) | 99.3% (active) | 12 | 98% (active) | 99.6% (active) | 18 | 97% (active) | 99.2% (active) | 16 | 87% (active) | 99.1% (active) | 29 | 96% (active) | 99.2% (active) | 6 | 97% (active) | 99.2% (active)
